This note sets out measurements from PubChem BioAssay AID743320 (Broad Institute, 2014).

Measured potencies and affinities stand elsewhere. A number with no mark means an inactive call.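 Rule for the calls: active = signal drop whose fitted half-maximal potency is at most twice the top valid dose tested; inconclusive = flat curve inhibiting 30 to 70 percent, or a poor fit; inactive = the rest.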

For this assay, the target named is Endoplasmic reticulum aminopeptidase 2 (Homo sapiens) (UniProt Q6P179). The assay is described as follows: ERAP2 aminopeptidase inhibitors, dose response, selectivity assay for selective ERAP1 modulator project, biochemical, fluorescence plate reader, cherry-picked, set 2 (AID 743320). As to conditions: recombinant ERAP2, Arg-AMC fluorescence, 1 h; series mostly up to 11 µM; activity change, negative = inhibition: at the top concentration.
Chain of Endoplasmic reticulum aminopeptidase 2 (Homo sapiens) (Q6P179 whole entry, looked up): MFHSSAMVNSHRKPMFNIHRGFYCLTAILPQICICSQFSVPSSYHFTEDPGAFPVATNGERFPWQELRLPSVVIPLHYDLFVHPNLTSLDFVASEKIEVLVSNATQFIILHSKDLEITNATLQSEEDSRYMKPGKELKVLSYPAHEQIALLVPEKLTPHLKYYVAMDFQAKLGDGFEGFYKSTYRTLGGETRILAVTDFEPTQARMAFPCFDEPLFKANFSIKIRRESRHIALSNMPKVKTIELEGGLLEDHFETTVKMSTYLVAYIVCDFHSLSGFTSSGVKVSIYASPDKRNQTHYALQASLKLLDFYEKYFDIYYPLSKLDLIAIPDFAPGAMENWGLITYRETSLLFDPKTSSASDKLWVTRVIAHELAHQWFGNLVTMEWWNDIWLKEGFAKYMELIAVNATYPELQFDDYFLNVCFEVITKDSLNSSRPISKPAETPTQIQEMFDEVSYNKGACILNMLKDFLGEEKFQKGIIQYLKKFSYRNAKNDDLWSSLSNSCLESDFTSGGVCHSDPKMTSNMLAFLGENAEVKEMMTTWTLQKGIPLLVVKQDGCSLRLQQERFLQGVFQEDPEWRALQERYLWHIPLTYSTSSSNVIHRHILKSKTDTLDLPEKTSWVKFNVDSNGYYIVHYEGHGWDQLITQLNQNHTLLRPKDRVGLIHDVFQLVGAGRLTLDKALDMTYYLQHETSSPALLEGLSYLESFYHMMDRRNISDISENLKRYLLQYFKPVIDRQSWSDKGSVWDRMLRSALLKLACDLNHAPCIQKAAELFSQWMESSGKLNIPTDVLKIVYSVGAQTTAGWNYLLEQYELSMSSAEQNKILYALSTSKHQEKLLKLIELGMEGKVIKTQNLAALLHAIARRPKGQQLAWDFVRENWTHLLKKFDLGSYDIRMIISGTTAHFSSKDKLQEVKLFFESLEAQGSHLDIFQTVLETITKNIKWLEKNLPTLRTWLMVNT
As to `Cc1ccccc1-c1ccc2c(c1)O[C@@H](CN(C)Cc1ccc(C(=O)O)cc1)[C@@H](C)CN([C@@H](C)CO)S2(=O)=O`, the “activity change, negative = inhibition” value was 0.523%.

In the case of `CCCN(C)C[C@@H]1OCCCC[C@H](C)Oc2ccc(NC(=O)Nc3ccc(F)cc3)cc2C(=O)N([C@H](C)CO)C[C@@H]1C`, the “activity change, negative = inhibition” value is 10.8%. For `C[C@H]1CN([C@@H](C)CO)C(=O)c2cccc(NC(=O)Nc3ccc4c(c3)OCO4)c2O[C@@H]1CN(C)CC1CC1`, the “activity change, negative = inhibition” value was 12.8%.

On to `CO[C@@H]1CN(C)C(=O)c2ccc(NC(=O)Nc3cccc(Cl)c3)cc2OC[C@@H](C)NC[C@H]1C`, for which the “activity change, negative = inhibition” value is 3.9%.

`C[C@@H]1CCCCO[C@@H](CN(C)C)[C@@H](C)CN([C@@H](C)CO)C(=O)c2cc(NS(=O)(=O)c3ccc(F)cc3)ccc2O1`: the “activity change, negative = inhibition” value was 5.3%. For the molecule `O=C(O)c1cccc(NC(=O)c2ccccc2NC(=O)c2cccc([N+](=O)[O-])c2)c1`, the “activity change, negative = inhibition” value is 15.7%. The result for `Cc1c(O)ccc2c(CN3CCN(Cc4ccccc4)CC3)cc(=O)oc12` reads 408%; that for `C[C@H](CO)N1C[C@H](C)[C@H](CN(C)Cc2ccncc2)Oc2c(NC(=O)Nc3ccc(C(F)(F)F)cc3)cccc2C1=O`, 4.68%; that for `Cc1ccc(-c2cc(C(=O)N3CCCC3)c3ccccc3n2)s1`, 133%.

Take `NC(=NCCc1c[nH]c2ccccc12)NS(=O)(=O)c1cc(F)ccc1F`: the “activity change, negative = inhibition” value was 9.24%. For `C[C@@H]1CCCCO[C@H](CN(C)Cc2ccc(C(=O)O)cc2)[C@H](C)CN([C@@H](C)CO)C(=O)c2cc(NC(=O)Nc3ccc(C(F)(F)F)cc3)ccc2O1` the value was 11.3%.

Consider `Cc1noc(C)c1S(=O)(=O)Nc1ccc2c(c1)C(=O)N([C@H](C)CO)C[C@H](C)[C@H](CN(C)Cc1ccc3c(c1)OCO3)OCCCC[C@@H](C)O2`, for which the “activity change, negative = inhibition” value is 11.2% [at 10 µM].
